From PubChem BioAssay (NCATS)
Several values for one entry are separate records, joined by “and”; a condition that tells them apart may be missing. Identical values can stand only once. Records with an inconclusive call do not appear. Entries that show only a call come without a potency. A number with no mark means an inactive call. Activity calls are given as the source filed them. Calls follow the shape of the dose curve; as a rule, active = well fitted curve in the direction sought with a large enough effect; inconclusive = small, poorly fitted or top-dose-only effect, or another doubt; inactive = no such curve, though single readings can be large; an effect the other way counts as inactive or inconclusive.

Experiments:
[1] = Confirmatory screen GU Rhodamine qHTS for Zika virus inhibitors qHTS (AID 1347157); details: purified enzyme assay, Rhodamine110 substrate fluorescence, 15 min; series mostly up to 114 µM; also: potency is read from the fitted curve at half-maximal effect; nearly all actives have a fitted effect of over 70% in size
In short: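 In dose–response format, inhibition of unlinked protease (25 nM) was measured with 1.5 microM bis-peptide Rhodamine110 substrate. Aprotinin served as the intraplate control.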

[2] = ZIKV-mCherry secondary qHTS for Zika virus inhibitors (AID 1347158); details: Vero cells, ZIKV-mCherry infection imaging, 48-72 h; series mostly up to 49.2 µM; also: top concentration of the series differs between compounds
In short: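 After overnight seeding at 37 °C, Vero cells receive compound and then ZIKV-mCherry (MOI 1). Following 48-72 h infection, cells are fixed, counterstained with Hoechst, and imaged; percent infected cells is derived from an mCherry intensity cut-off of 450 RFU.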

[3] = system: Zika virus NS2B-NS3 protease (unlinked complex); assay: Primary screen GU Rhodamine qHTS for Zika virus inhibitors: Unlinked NS2B-NS3 protease assay (AID 1347159); details: Recombinant ZIKV NS2B-NS3 protease, Rhodamine110 substrate fluorescence; series mostly up to 107 µM; also: nearly all actives have a fitted effect of over 60% in size; also: potency is read from the fitted curve at half-maximal effect
In short: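 A qHTS format was used, with compound concentrations ranging up to 114 microM. Each compound was preincubated with 25 nM NS2B-NS3 protease, and the substrate was then added at 1.5 microM. Curves were fitted with a 4-parameter Hill model.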

[4] = system: Zika virus NS2B-NS3 protease (linked construct); assay: Primary screen NINDS Rhodamine qHTS for Zika virus inhibitors (AID 1347160); details: purified NS2B-NS3 protease, Rhodamine110 substrate fluorescence; series mostly up to 57.1 µM; also: nearly all actives have a fitted effect of over 55% in size; also: potency is read from the fitted curve at half-maximal effect
In short: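 Kinetic fluorescence (Ex 480 nm, Em 540 nm) over 15 min with 1.5 microM Rhodamine110 peptide and 25 nM linked protease.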

[5] = Vero cells viability qHTS for Zika virus inhibitors (AID 1347167); details: cytotoxicity counter-screen (Zika); series mostly up to 45.9 µM
In short: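 Compounds were tested in concentration series on cells grown in DMEM containing 4% FBS. After 24 to 48 hours, cellular ATP was measured by luminescence with CellTiter Glo.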

[6] = Tertiary RLuc qRT-PCR qHTS assay for Zika virus inhibitors (AID 1347169); details: infected Vero cells, reporter luminescence, 48-72 h; series mostly up to 45.9 µM; also: nearly all actives have a fitted effect of over 55% in size; also: potency is read from the fitted curve at half-maximal effect; as to activity change, negative = inhibition: top concentration of the series differs between compounds
In short: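 Vero cells (1,000 per well) plated overnight at 37 degrees C, treated with compound in DMSO, then infected with recombinant ZIKV-RLuc (Cambodian) at MOI 1-2 for 48-72 hrs. Live-cell Renilla luciferase substrate added; luminescence read after 1-1.5 hrs.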

[7] = system: Zika virus NS2B-NS3 protease (linked); assay: 384 well plate NINDS AMC confirmatory qHTS for Zika virus inhibitors (AID 1347163); details: Recombinant NS2B-NS3 protease, Ac-VKTGKR-AMC fluorescence; series mostly up to 100 µM; also: nearly all actives have a fitted effect of over 50% in size; also: potency is read from the fitted curve at half-maximal effect;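 as to activity change, negative = inhibition: linked protease at 5 30 or 60 nM final depending on run; fluorescence of AMC released from Ac-VKTGKR-AMC peptide cleaved by the protease; top concentration of the series differs between compounds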
In short: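 Linked protease 5/30/60 nM final; cpds up to 1 mM final, ~15 min preinc. Substrate Ac-VKTGKR-AMC 30 microM final. RT, dark, 25 min; FI ex 355/em 460; normalized to no-enzyme/no-inhibitor ctrls.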

[8] = system: Zika virus NS2B-NS3 protease (linked construct); assay: 384 well plate NINDS Rhodamine confirmatory qHTS for Zika virus inhibitors (AID 1347164); details: rhodamine-110 peptide substrate fluorescence; series mostly up to 100 µM;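 also: fluorescence from protease cleavage of Ac-LKRR-rhodamine 110 substrate; potency is read from the fitted curve at half-maximal effect; nearly all actives have a fitted effect of over 65% in size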
In short: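 Linked protease at a final 5 nM, 30 nM or 60 nM was preincubated ~15 min with compounds, then given 10 microM Ac-LKRR-Rhodamine 110. Fluorescence (ex 485/em 538 nm) after 25 min in the dark at room temperature.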

[9] = system: Zika virus NS2B-NS3 protease; assay: Primary screen GU AMC qHTS for Zika virus inhibitors (AID 1347154); details: Zika NS2B-NS3 unlinked protease, AMC fluorogenic substrate; series mostly up to 54.1 µM; also: nearly all actives have a fitted effect of over 70% in size; also: potency is read from the fitted curve at half-maximal effect
In short: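 Fluorogenic AMC-substrate cleavage by noncovalent NS2B-NS3 protease complex (25 nM, pH 8.0 Tris buffer with Tween 20) followed for 15 minutes at room temperature (~20% conversion). Percent inhibition from ex340/em450 signal change, fitted by 4-parameter Hill equation.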

## Cc1cc(C)c2c(c1)C(N(Cc1cc(C(F)(F)F)cc(C(F)(F)F)c1)c1nnn(C)n1)CCCN2CC1CCC(C(=O)O)CC1 (configuration not stated)
[1]
  Potency: 8.79 µM (active)
[2]
  Potency: inactive
[3]
  Potency: 3.16 µM (active)
[4]
  Potency: 3.55 µM (active)
[5]
  outcome: inactive
[6]
  Potency: 16.5 µM (active)

## O=C(Nc1ccc(/C=C/c2ccc(NC(=O)c3cc(S(=O)(=O)O)c4cccnc4c3O)cc2S(=O)(=O)O)c(S(=O)(=O)O)c1)c1cc(S(=O)(=O)O)c2cccnc2c1O
[1]
  Potency: 2.82 µM (active)
[2]
  Potency: inactive
[7]
  Potency: 44.7 µM (active)
[8]
  Potency: 15.8 µM (active)
[6]
  activity change, negative = inhibition: 59.5% [at 5.25 µM]

## COc1cc2ncc(-c3ccccc3)nc2cc1OC
[9]
  Potency: 6.31 µM (active) and 2.38 µM (active)
[3]
  Potency: inactive
[4]
  Potency: inactive

## CC#C[C@@H](CC(=O)O)c1ccc(OCc2cccc(-c3ccc(C(F)(F)F)cc3)c2)cc1
[1]
  Potency: 0.698 µM (active)
[4]
  Potency: 1.58 µM (active)
[7]
  Potency: inactive
[8]
  Potency: 5.62 µM (active)
[5]
  outcome: inactive

## COc1ccc(-c2ccccc2)cc1NS(=O)(=O)c1cc(Cl)cc(Cl)c1O
[1]
  Potency: 1.21 µM (active)
[3]
  Potency: 1.41 µM (active)
[4]
  Potency: 1.58 µM (active)
[7]
  Potency: 4.47 µM (active)
[8]
  Potency: 4.47 µM (active)
[5]
  outcome: inactive

## Cc1ccc(OC[C@H](O)[C@H](C)NC(C)C)c2c1CCC2
[9]
  Potency: inactive

## Nc1nccc(-c2c(-c3ccc(F)cc3)ncn2C2CCCCC2)n1
[3]
  Potency: inactive

## O=C(N[C@@H]1CCCc2c1cnn2-c1ccc(F)cc1F)c1ccccn1
[3]
  Potency: inactive
[4]
  Potency: inactive

## O=C(NCC(=O)N1CCCC1)Nc1ccc2cnccc2c1
[3]
  Potency: inactive
[4]
  Potency: inactive

## C[C@H]1CC[C@@]2(OC1)O[C@H]1CC3[C@@H]4CC[C@@H]5C[C@@H](O[C@@H]6O[C@H](CO)[C@@H](O[C@@H]7O[C@@H](C)[C@H](O)[C@@H](O)[C@H]7O)[C@H](O)[C@H]6O[C@@H]6O[C@H](CO)[C@@H](O)[C@H](O)[C@H]6O)CC[C@]5(C)C4CC[C@]3(C)[C@H]1[C@@H]2C (some centres not stated)
[3]
  Potency: inactive
[4]
  Potency: inactive

## CC#CC(=O)Nc1ccc2ncnc(Nc3cccc(Br)c3)c2c1
[3]
  Potency: inactive
[4]
  Potency: inactive

## CCCNCCc1ccc(NS(=O)(=O)c2ccc(OC(F)(F)F)cc2)cc1
[3]
  Potency: inactive
[4]
  Potency: inactive

## CC(=O)O[C@H]1[C@H](O)C[C@@]2(C)C(CC[C@]3(C)C2CC=C2C4CC(C)(C)CC[C@]4(C(=O)O)CC[C@]23C)C1(C)C (some centres not stated)
[3]
  Potency: 7.94 µM (active)

## NCC(CNc1nc(Nc2cccc(NC(=O)N3CCCC3)c2)ncc1I)C(=O)c1cccs1 (configuration not stated)
[3]
  Potency: inactive
[4]
  Potency: inactive

## COc1cc(/C=C/C(=O)NCCn2c(C(F)(F)F)cc3ccccc32)cc(OC)c1OC
[3]
  Potency: inactive
[4]
  Potency: inactive

## Cc1cc(C)c(S(=O)(=O)n2cc(C)cc2C)c(C)c1
[3]
  Potency: inactive
[4]
  Potency: inactive

## COc1ccc(C#Cc2ccc(C(=O)N3CCC[C@@H](CO)C3)cc2)cc1
[3]
  Potency: inactive
[4]
  Potency: inactive

## Cc1cc(C)nc(SCC(=O)Nc2ncc(Cc3cccc4ccccc34)s2)n1
[3]
  Potency: inactive
[4]
  Potency: inactive

## CN(C)CCOc1cc(NS(=O)(=O)c2c(Cl)cc(C(F)(F)F)cc2Cl)ccc1Cl
[3]
  Potency: 5.62 µM (active)
[4]
  Potency: inactive

## COc1cc(O)cc(OC2OC(CO)C(O)C(O)C2O)c1 (configuration not stated)
[3]
  Potency: inactive
[4]
  Potency: inactive

## CCCc1ccc(OCC(=O)N(Cc2nc(-c3cccnc3)no2)C(C)C)cc1
[3]
  Potency: inactive
[4]
  Potency: inactive

## OC1C=C2C3CN(Cc4cc5c(cc43)OCO5)C2CC1O (configuration not stated)
[3]
  Potency: inactive
[4]
  Potency: inactive

## C=CC(=O)Nc1ccc(CN2C(=O)N(c3cc(OC)cc(OC)c3)Cc3cnc(Nc4ccc(N5CCN(C)CC5)cc4)nc32)cc1
[3]
  Potency: inactive
[4]
  Potency: inactive

## CCNC1(C(N)=O)CCN(c2ncnc3c2nc(-c2ccccc2Cl)n3-c2ccc(Cl)cc2)CC1
[3]
  Potency: inactive
[4]
  Potency: inactive

## COc1cc(CCO)ccc1O[C@@H]1O[C@H](CO)[C@@H](O)[C@H](O)[C@H]1O
[3]
  Potency: inactive
[4]
  Potency: inactive

## CC1(C)CC[C@]2(C(=O)O)CC[C@]3(C)C(=CCC4[C@@]5(C)C[C@@H](O)[C@H](O)C(CO)(CO)C5CC[C@]43C)C2[C@@H]1O (some centres not stated)
[3]
  Potency: inactive
[4]
  Potency: inactive

## CN(C)c1ccnc2sc3c(=O)n(N4CCCCCC4)cnc3c12
[3]
  Potency: inactive
[4]
  Potency: inactive

## CNc1nc(NCc2ccc(NS(C)(=O)=O)cc2Cl)cc(-c2ccccn2)n1
[3]
  Potency: inactive
[4]
  Potency: inactive

## CC(C)[C@@H](c1ccc(C(F)(F)F)cc1CN(Cc1cc(C(F)(F)F)cc(C(F)(F)F)c1)c1nnn(C)n1)N1CCC(C(=O)O)CC1
[3]
  Potency: 3.16 µM (active)

## COc1cccc(N2CCN(C3=Nc4c(F)cccc4[C@H](CC(=O)O)N3c3cc(C(F)(F)F)ccc3OC)CC2)c1
[3]
  Potency: 25.1 µM (active)

## Fc1ccc(-c2nc(C3CCNCC3)sc2-c2ccnc(NC3CC3)n2)cc1
[3]
  Potency: inactive
[4]
  Potency: inactive
